Pf growth 96h = P. falciparum growth inhibition at 96 hours | hit rate 6.9% among 320,000 | P. falciparum luciferase reporter growth, 96 h | AID 504834 | Potency, µM (series often up to 28.7 µM), without a hit: top-dose activity change, negative = inhibition, hits mostly inhibitors; further: potency means the concentration at half of the fitted maximal effect; on the % scale 0 is the no-effect control and ±100 the full control effect
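Luminescence readout: decreased luciferase signal marks inhibited growth of reporter-expressing P. falciparum in infected red cells (2% hematocrit, 0.05% parasitemia final), exposed to compound two generations (96 h, 37 C, 5% CO2).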
Shiga inhibitor = Shiga toxin inhibition; Vero cells, Shiga toxin protein synthesis inhibition reporter; hit rate 9.2% among 290,000; inhibition, % at 38.7 µM; AID 2315; in the data active means inhibition mostly above about 28%, no sharp cut-off; inactive means mostly below about 43%; further: 0% is about no effect
HCV inhibitor = blocks hepatitis C virus; Potency, µM (titrated, usually from 41.8 µM), without a hit: top-dose activity change, negative = inhibition, usual class: inhibitors; Huh7.5.1 HCVcc-Cre infection, luciferase reporter, 44 h; hit rate 3.4% among 340,000; further: potency means the concentration at half of the fitted maximal effect; on the % scale 0 is the no-effect control and ±100 the full control effect
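Compounds are dispensed onto cells plated 4 h earlier at 1,000 per well, with HCVcc-Cre virus (about 0.5 moi) added next. Following 44 h of culture, luminescent signal is measured for 15 sec after 15 min with substrate at room temperature.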
AMA1 RON2 block = AMA1-RON2 (P. falciparum) interaction inhibition | AID 720542 | Potency, µM (titrated, usually from 58.2 µM), for inactives: at the highest dose activity change, negative = inhibition, actives largely listed as inhibitors | AlphaScreen AMA1-biotinylated RON2 peptide binding | hit rate 0.2% among 360,000;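 further: potency means the concentration at half of the fitted maximal effect; 0% = vehicle wells and -100% = peptide control; nearly all actives have a fitted effect of over 45% in size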
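AMA1 (3D7) with his tag at 25 nM final met compounds first, then biotinylated RON2 peptide at 25 nM; detection used donor plus acceptor beads, 10 µg/mL apiece, read by AlphaScreen after 30 min at room temperature.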
Pf growth 48h = inhibits P. falciparum growth in the first generation, 48 h | P. falciparum luciferase growth in erythrocytes, 48 h | Potency, µM (series often up to 28.7 µM), for inactives: top-dose activity change, negative = inhibition, usual class: inhibitors | hit rate 5.9% among 310,000 | AID 504832; further: potency means the concentration at half of the fitted maximal effect; on the % scale 0 is the no-effect control and ±100 the full control effect
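Erythrocytes infected with P. falciparum carrying an integrated firefly luciferase reporter (2% hematocrit, 0.1% parasitemia final) were exposed to compounds in RPMI 1640 with 0.5% Albumax at 37 C, 5% CO2. Growth inhibition was scored as reduced luminescence.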
CHX counter = affects cycloheximide protein synthesis inhibition readout, counter-screen; hit rate 12% among 300,000; max response, %; cell reporter, cycloheximide protein synthesis inhibition counterscreen; in the data active means max response mostly above about 13%, no sharp cut-off; inactive means mostly below about 14%; further: read at 38.3 µM for the half of the compounds with a filed dose; 0% is about no effect
Active calls of the source: *. Most compounds without a hit are left out; they make up all but 21% or so of the library. Unless noted, the call rests on the fitted dose curve; in most records, active means well fitted curve in the direction sought with a large enough effect; inconclusive means small, poorly fitted or top-dose-only effect, or another doubt; inactive means no such curve, though single readings can be large; an effect the other way counts as inactive or inconclusive.

`OCCC1CN(CC2CC2)CCN1Cc1ccc(F)c(F)c1` (stereo not given) gave Pf growth 96h 13µM*, Shiga inhibitor -5, HCV inhibitor 31%, AMA1 RON2 block 10%, Pf growth 48h 35% and CHX counter 1.
CC(C)(C)c1ccc(C(=O)O[C@H]2[C@H](Cc3ccccc3)NS(=O)(=O)[C@H]3C[C@@H]4C=C[C@]23O4)cc1 was read as Pf growth 96h 12µM*, HCV inhibitor inconclusive, AMA1 RON2 block -10% and Pf growth 48h 13µM*.
Screening Cc1nc(S(=O)(=O)c2ccc(Cl)cc2)c(N(C)C)o1 returned Pf growth 96h 58%, Shiga inhibitor -5, HCV inhibitor 9%, AMA1 RON2 block -5%, Pf growth 48h 32% and CHX counter 11.
For O=C(CN1C(=O)CCS(=O)(=O)c2ccccc21)NCc1ccc2c(c1)OCO2 the results were Pf growth 96h -20%, Shiga inhibitor -7, HCV inhibitor 11%, AMA1 RON2 block 3%, Pf growth 48h -10% and CHX counter 1.
For Cc1cc(C)nc(Nc2n[nH]c(-c3ccc(C(C)(C)C)cc3)n2)n1 the results were Pf growth 96h 6%, Shiga inhibitor -5, HCV inhibitor -25%, AMA1 RON2 block 35%, Pf growth 48h inconclusive and CHX counter -2.
Screening CC(=O)Nc1ccc(CN2CCc3c([nH]c4ccccc34)C2C(C)(C)C)cc1 (stereo not given) returned Pf growth 96h -5%, Shiga inhibitor -5, HCV inhibitor 4%, AMA1 RON2 block -24%, Pf growth 48h -27% and CHX counter 1.
For C/C(=N/NC(=O)c1cccs1)c1ccco1 the results were Pf growth 96h 190%, Shiga inhibitor 95*, HCV inhibitor 13%, AMA1 RON2 block 21%, Pf growth 48h 111% and CHX counter 56*.
For Cc1ccccc1OCCSc1nnc(C)n1-c1ccccc1 the results were Pf growth 96h 0%, Shiga inhibitor 31, HCV inhibitor 21%, AMA1 RON2 block 2% and CHX counter 19*.
For CCCCn1c(N)c(N(CCC(C)C)C(=O)C2CC(=O)N(c3ccccc3OCC)C2)c(=O)[nH]c1=O (stereo not given) the results were Pf growth 96h -20%, Shiga inhibitor 2, HCV inhibitor 6%, AMA1 RON2 block -11%, Pf growth 48h inconclusive and CHX counter -3.
Screening O=C(Nc1nc2ccccc2s1)Nc1ccc(F)cc1F returned Pf growth 96h -17%, Shiga inhibitor 72*, HCV inhibitor -6%, AMA1 RON2 block -2%, Pf growth 48h 107% and CHX counter 53*.
Screening CC(C)c1ccc(NC(=O)C2(C)Cc3c(-c4ccccc4)ccnc3O2)cc1 (stereo not given) returned AMA1 RON2 block -13%.
Screening O=C(COC(=O)c1cccs1)NC1CCCCC1 returned Shiga inhibitor 94*, HCV inhibitor 4%, AMA1 RON2 block 13%, Pf growth 48h 0% and CHX counter 43*.
Screening CC(N=C1NS(=O)(=O)c2ccccc21)C(=O)Nc1ccc(F)cc1Cl (stereo not given) returned Pf growth 96h -28%, HCV inhibitor 9%, AMA1 RON2 block -8% and Pf growth 48h -13%.
`Cc1ccc(N2C(=O)CC(N3CCN(c4ccccn4)CC3)C2=O)cc1` (stereo not given) gave Pf growth 96h 44%, Shiga inhibitor -6, HCV inhibitor 11%, AMA1 RON2 block -14%, Pf growth 48h 5% and CHX counter -4.
`CCN(CC)S(=O)(=O)c1ccc(C)c(NC(=O)/C=C/c2cccs2)c1` gave Pf growth 96h -19%, Shiga inhibitor -6, HCV inhibitor 10µM*, AMA1 RON2 block 3%, Pf growth 48h -17% and CHX counter -2.
Screening Cc1cccc(-c2ncc(S(=O)(=O)C(C)(C)C)c(N)n2)c1 returned Pf growth 96h 164%, Shiga inhibitor 30, HCV inhibitor -4%, AMA1 RON2 block -19%, Pf growth 48h 160% and CHX counter 11*.
`O=C(NC1CCN(C(=O)c2cccs2)CC1)c1ccccc1` gave Pf growth 96h -13%, Shiga inhibitor 15, HCV inhibitor 8%, AMA1 RON2 block -4%, Pf growth 48h 66% and CHX counter -2.
For CCOc1ccc(Oc2c(/C=N/NC(=O)COc3ccccc3OC)c(C)nn2-c2ccccc2)cc1 the results were Pf growth 96h 5.2µM*, Shiga inhibitor -3, HCV inhibitor 13µM*, AMA1 RON2 block -12%, Pf growth 48h inconclusive and CHX counter -2.
Screening O=C1c2ccccc2-c2nc3ccccc3nc21 returned Shiga inhibitor 52, HCV inhibitor 14%, AMA1 RON2 block 4%, Pf growth 48h inconclusive and CHX counter 29*.
Cc1cc(-c2nnc(CCC(=O)NC(C)c3ccc(F)cc3)o2)no1 (stereo not given) was read as Pf growth 96h inconclusive, Shiga inhibitor 43, HCV inhibitor 17%, AMA1 RON2 block -4%, Pf growth 48h 41% and CHX counter 10.
For O=C(CN1C(=O)C2C3C=CC(C3)C2C1=O)Nc1ccc2c(c1)OCCO2 (stereo not given) the results were Pf growth 96h 54%, Shiga inhibitor 60*, HCV inhibitor 25%, AMA1 RON2 block 3%, Pf growth 48h 57% and CHX counter 17.
For Cc1ccc(N/C(=C\C(=O)c2ccccc2)C(=O)O)cc1 the results were Pf growth 96h 20%, Shiga inhibitor 100*, HCV inhibitor 12%, AMA1 RON2 block 31%, Pf growth 48h 80% and CHX counter 47*.
Screening Cc1cccc(N2CCN(C(=O)CCCOc3ccccc3)CC2)c1C returned Pf growth 96h 8%, Shiga inhibitor 134*, HCV inhibitor 6%, AMA1 RON2 block 8%, Pf growth 48h 129% and CHX counter 64*.
O=C(CSc1nc(-c2ccccc2)cs1)NCCN1C(=O)CSC1=O was read as Pf growth 96h 94%, Shiga inhibitor 38, HCV inhibitor 1%, AMA1 RON2 block 8%, Pf growth 48h 48% and CHX counter 30*.
`CCOC(=O)[C@]12CCCC=C1N(Cc1cccc3ccccc13)C(=O)[C@H](CC(=O)NCCCOC)C2` gave AMA1 RON2 block -6%.
Screening O=S1(=O)CC(N2CC=CC2)CN1Cc1cn(Cc2cccc(C(F)(F)F)c2)nn1 (stereo not given) returned AMA1 RON2 block 2%.
For NC(=O)c1cccnc1Nc1cccc([N+](=O)[O-])c1 the results were Pf growth 96h 160%, Shiga inhibitor 84*, HCV inhibitor -8%, AMA1 RON2 block 4%, Pf growth 48h 95% and CHX counter 48*.
`Cc1c(C(=O)N/N=C/c2ccc(N(C)C)cc2)[nH]c2ccc(Cl)cc12` gave Pf growth 96h 1.9µM*, Shiga inhibitor -1, HCV inhibitor inconclusive, AMA1 RON2 block 12%, Pf growth 48h 20% and CHX counter 1.
For COc1ccc2cc(CN(CCCN3CCOCC3)Cc3nnnn3C3CCCC3)c(=O)[nH]c2c1 the results were Pf growth 96h 5.2µM*, Shiga inhibitor -5, HCV inhibitor -11%, AMA1 RON2 block 53%, Pf growth 48h 10µM* and CHX counter 6.
